# From PubChem
# Shown are actives, neighbours in structure and some others; about 18% of the full set was active somewhere.
# TDP1 inh: inhibitors of human tyrosyl-DNA phosphodiesterase TDP1; Q9NUW8; recombinant TDP1, AlphaScreen DNA substrate cleavage; Potency, µM (highest dose often 130 µM), for the others: at the highest dose activity change, negative = inhibition, actives largely listed as inhibitors; actives 0.28% (n = 350,000); also: potency is read from the fitted curve at half-maximal effect; % is scaled to controls: 0 for no effect and ±100 for the full control effect; nearly all actives have a fitted effect of over 40% in size
# Target sequence (Q9NUW8 whole entry, looked up): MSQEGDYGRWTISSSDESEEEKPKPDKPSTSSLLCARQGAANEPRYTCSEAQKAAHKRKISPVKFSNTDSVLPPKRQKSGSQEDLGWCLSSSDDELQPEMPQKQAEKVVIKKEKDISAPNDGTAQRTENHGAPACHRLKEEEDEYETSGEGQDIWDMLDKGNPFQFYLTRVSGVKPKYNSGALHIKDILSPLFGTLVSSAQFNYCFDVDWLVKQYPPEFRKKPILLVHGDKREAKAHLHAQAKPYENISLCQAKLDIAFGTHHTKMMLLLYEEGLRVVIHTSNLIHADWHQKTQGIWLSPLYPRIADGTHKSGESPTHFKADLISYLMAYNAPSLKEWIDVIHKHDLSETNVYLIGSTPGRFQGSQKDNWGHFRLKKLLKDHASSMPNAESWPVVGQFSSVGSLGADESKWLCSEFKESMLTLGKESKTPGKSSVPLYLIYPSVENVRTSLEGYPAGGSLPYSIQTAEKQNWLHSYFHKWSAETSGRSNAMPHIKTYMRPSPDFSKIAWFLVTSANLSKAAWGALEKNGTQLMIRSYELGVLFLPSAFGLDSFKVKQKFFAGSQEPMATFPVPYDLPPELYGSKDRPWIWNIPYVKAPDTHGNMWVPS
#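 AlphaScreen read-out: signal falls as enzyme removes the 3' tyrosine-FITC from a 5'-biotinylated DNA oligo (15 nM, 5 min, RT). Enzyme was E. coli-made recombinant Tdp1 at 1 nM, exposed to compound for 15 min beforehand; beads 10 ug/ml, 10 min.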
# DT40 TDP1 no CPT: qHTS for Inhibitors of human tyrosyl-DNA phosphodiesterase 1 (TDP1): qHTS in cells in absence of CPT; AID 686978, 2013; DT40 Tdp1-/- hTDP1 cells, no CPT, ATP luminescence, 48 h; Potency, µM (series often up to 46.2 µM), without a hit: at the top dose activity change, negative = growth inhibition, actives largely listed as inhibitors; actives 15% (n = 420,000); also: potency is read from the fitted curve at half-maximal effect; % is scaled to controls: 0 for no effect and ±100 for the full control effect; nearly all actives have a fitted effect of over 55% in size
#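 Camptothecin absent (DMSO only). Human TDP1-complemented DT40 knockout cells, 400 cells/well, 37 °C for minimum 48 hr; ATP measured via CellTiter-Glo, 30 min dark incubation, luminescence.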
# IL1B secr inh: blocks inflammasome-driven IL-1 beta release; THP-1 LPS/ATP IL-1B secretion, AlphaLISA, 16 h; stronger effect = lower value; activity change, % at 57.5 µM; actives 4.7% (n = 360,000); AID 743279; in the data active = activity change below about -50%; inconclusive = mostly about -30% to -49%; also: % is scaled to controls: 0 for no effect and ±100 for the full control effect
#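 Secreted IL-1B measured by AlphaLISA bead assay after 16 h compound exposure of THP-1 cells; compounds (final up to 57.5 uM) added 1 h before LPS (250 ng/mL) and ATP (1.25 mM) stimulation; lower signal means less secretion.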
# HepG2 tox: counter-screen for TGF-b inhibitors: cytotoxicity in HepG2 cells | HepG2 CAGA-GFP viability, ATP luminescence, 18 h | Potency, µM (top dose mostly 46.1 µM), for the others: at the highest dose activity change, negative = cytotoxicity, most hits filed as cytotoxic | actives 0.76% (n = 410,000) | AID 588856; also: potency is read from the fitted curve at half-maximal effect
#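 CellTiter-Glo luminescence gave cytotoxicity after 18 hours at 37 degrees C. The cells were HepG2 CAGA-GFP in 1% FBS DMEM, stimulated with 500 pg/mL TGF-beta after compound addition. %Activity was normalised to no-cell wells (complete cell-killing) and DMSO (no toxicity), and curves were fitted and classified.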
# TDP1 cell CPT: growth inhibition of DT40 Tdp1-/-;hTDP1 cells with camptothecin (screen for TDP1 inhibitors). chicken DT40 Tdp1-/-;hTDP1 cells + 20 nM CPT, ATP luminescence, 48 h. AID 686979. actives 12% (n = 420,000). Potency, µM (doses to about 46.2 µM), for inactives: at the highest dose activity change, negative = growth inhibition, actives largely listed as inhibitors; also: potency is read from the fitted curve at half-maximal effect; % is scaled to controls: 0 for no effect and ±100 for the full control effect; nearly all actives have a fitted effect of over 55% in size
#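 Chicken DT40 Tdp1-/- cells stably complemented with human TDP1 were seeded at 400 cells/well in medium containing 20 nM camptothecin, exposed to pin-transferred compounds, and grown at 37 °C for at least 48 hr. Viability was read as ATP luminescence.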
# TGFb SMAD3 inh: inhibitors of TGF-b signaling. HepG2 CAGA-GFP TGF-b/SMAD3 reporter, GFP fluorescence, 18 h; TGF-beta stimulated, 500 pg/mL final. Potency, µM (highest dose often 46.1 µM), for the others: top-dose activity, negative = inhibition, most hits filed as inhibitors. actives 1.2% (n = 410,000). AID 588855; also: potency is read from the fitted curve at half-maximal effect; % is scaled to controls: 0 for no effect and ±100 for the full control effect; nearly all actives have a fitted effect of over 65% in size
#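 HEPG2 CAGA-GFP reporter cells (1000/well, DMEM with 1% FBS) received compounds, then recombinant TGF-beta at 500 pg/mL final for 18 hours at 37 degrees C. Per-cell GFP summed per well was normalised to unstimulated and stimulated DMSO controls before curve fitting.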
# * = called active by the depositor; ? = inconclusive; · = no result given; ! = not active in a repeat; [ ] = remark or other dose. Unless noted, calls follow the shape of the dose curve; as a rule, active = well fitted curve in the direction sought with a large enough effect; inconclusive = small, poorly fitted or top-dose-only effect, or another doubt; inactive = no such curve, though single readings can be large; an effect the other way counts as inactive or inconclusive.
SMILES,TDP1 inh,DT40 TDP1 no CPT,IL1B secr inh,HepG2 tox,TDP1 cell CPT,TGFb SMAD3 inh
Cc1nc(C)c(C(=O)N(c2ccccc2F)C(C(=O)NCC2CCCO2)c2ccccc2)s1 (centres undefined),4.8%,?,-6.0,4.5%,25.9µM*,5.5%
COc1cc2cnc(-c3ccccc3)c(-c3cc(OC)c(OC)c(OC)c3)c2cc1OC,3.3%,13µM*,-50.8*,3.6%,?,-7.1%
Cc1c(C(=O)OCC(=O)N(C)c2ccccc2)oc2ccccc12,1.2%,?,29.3,21.7%,-7.0%,6.2%
Cc1oc(-c2ccccc2Cl)nc1CS(=O)(=O)CC(=O)NCc1ccc(F)cc1,3.8%,18.4µM*,·,-19.6%,?,?
Cc1ccccc1NC(=O)c1cccc(Cn2cc(Br)c([N+](=O)[O-])n2)c1,3.4%,?,-1.7,-1.9%,?,4.5%
Cc1cc(OC(C)C(=O)Nc2c(C(=O)c3ccc(F)cc3)oc3ccccc23)ccc1Cl (centres undefined),-1.1%,?,·,-4.3%,?,-2.5%
CCN(CC)c1ccc(S(=O)(=O)N2CCOCC2)cc1NC(=O)Nc1ccccc1,-0.1%,20.6µM*,12.8,-8.8%,?,?
COc1cccc(NC(=O)NCc2ccccc2Cl)c1,·,-31.4%,-8.1,7.2%,-12.9%,0.0%
Cc1ccc(C)c(NC(=O)CN(C)C(=O)c2cccc(S(=O)(=O)N3CCN(Cc4ccccc4)CC3)c2)c1,1.2%,11.6µM*,-5.4,-10.6%,18.4µM*,-26.9%
CO[C@@H]1COC(=O)C/C=C\[C@H](C)COC(=O)[C@H](C)NC(=O)C/C=C\[C@H]1C,3.7%[21 µM],·,·,·,·,·
Cc1ccc([N+](=O)[O-])cc1N=C1C(=O)Nc2ccccc21,·,-29.8%,-88.6*,-15.1%,-20.3%,0.9%
Cc1cc(C([O-])=C(C(=S)Nc2ccc(F)cc2)[n+]2ccccc2)c(C)n1-c1ccc(F)cc1,·,20.6µM*,-19.1,8.9%,25.9µM*,-1.6%
Nn1cnc2cc3ccccc3cc2c1=O,0.3%,1.9%,17.6,5.7%,-12.6%,-0.6%
COc1ccccc1-c1nnc(SC(C)C(=O)Nc2ccc(C(N)=O)cc2)o1 (centres undefined),·,-7.8%,17.3,-17.6%,?,-7.1%
Cc1cc(C(=O)CCl)c(C)n1-c1cccc([N+](=O)[O-])c1,1.2%,2.31µM*,-100.3*,-95.0%,1.46µM*,?
CCOC(=O)c1cccc(NC(=O)c2cc3sccc3n2Cc2ccc(Cl)cc2)c1,1.3%,18.4µM*,·,5.3%,?,?
O=C(NNc1ccc([N+](=O)[O-])cc1)c1ccccc1Cl,0.0%,-29.9%,-1.3,-3.7%,-9.2%,-7.4%
CCN(CC)S(=O)(=O)c1ccc2c(c1)c(=O)c(C(=O)NCCCN(C)c1ccccc1)cn2C,-3.3%,?,-6.3,-41.5%,-26.5%,-5.3%
COc1ccc(CNc2ncnc3c2[nH]c2ccccc23)cc1,5.5%,5.8µM*,-107.9*,-6.6%,10.3µM*,-18.7%
CC1=NOC(=O)/C1=C/c1ccc(-c2ccc(Cl)cc2)o1,-1.1%,·,·,·,·,·
CCOc1ccc(NCc2ccccc2OCc2cccc(F)c2)cc1,4.2%,?,-54.3*,-28.0%,?,?
CCOC(=O)c1[nH]c2ccccc2c1NC(=O)c1ccc(S(=O)(=O)N2CCCCC2)cc1,-1.3%,23.1µM*,12.9,-37.8%,?,-12.1%
COCc1c(C(=O)NC2CCCC2)cnn1-c1nccc(-c2cccs2)n1,·,-25.7%,·,·,?,·
CCOc1ccc(S(=O)(=O)N2CCOCC2)cc1NC(=O)CCOc1ccc(C(C)(C)C)cc1,0.7%,?,7.2,-0.3%,?,0.0%
COc1ccc(-c2cc(C3C4C=CCC(C)C4C(=O)N3Cc3ccccc3)ccc2F)cc1OC (centres undefined),8.5%,·,·,5.2%,·,-22.2%
SMILES,TDP1 inh,DT40 TDP1 no CPT,IL1B secr inh,HepG2 tox,TDP1 cell CPT,TGFb SMAD3 inh
COc1cccc(CNC(=O)c2c(OC)cc(=O)n3c2CCN(C(=O)C2CC24CCCC4)CC3)c1 (centres undefined),·,-4.1%,·,·,-7.4%,·
Cc1ccc(S(=O)(=O)c2nnn3c2nc(N2CCCCC2)c2sccc23)cc1,5.1%,-18.3%,·,8.5%,-4.7%,2.7%
Clc1ccc(-c2nc3cnccn3c2Nc2ccc3c(c2)OCO3)cc1,12.0%,20.6µM*,64.1,-27.2%,?,?
Cc1ccc(S(=O)(=O)N2CCN(C(=O)CCC(=O)Nc3ccc(Br)c(C)c3)CC2)cc1,·,-19.2%,?,-2.0%,-7.0%,-27.6%
Cn1cccc1C(=O)N1CCC2(CC1)CCN(C(c1ccccc1)c1ccccc1)CC2,·,14.6µM*,·,·,?,·
CCOc1ccc2nc(N(CCN(CC)CC)C(=O)c3ccc([N+](=O)[O-])cc3)sc2c1,8.1%,-6.0%,-15.3,0.6%,5.1%,1.3%
O=C(Cc1ccccc1Cl)NO,·,?,·,·,-0.7%,·
COc1ccc(-c2nc(-c3ccccc3)c(-c3cc([N+](=O)[O-])ccc3C)[nH]2)cc1O,11.8%,14.6µM*,-1.1,-1.1%,?,?
Cc1ccc(N2CC(C(=O)NCCS(=O)(=O)N3CCN(c4ccc(F)cc4)CC3)CC2=O)cc1 (centres undefined),-0.3%,10.1%,-18.6,1µM*!,-0.7%,17.2%
CCOc1ccc(/C=N/NC(=O)C(=O)N2CCCCCC2)c2ccccc12,3.9%,-19.8%,?,-56.2%,?,7.94µM*
CCC12CN3CC(C)(CN(C1)C3c1c[nH]c3ccccc13)C2=O (centres undefined),2.3%,23.1µM*,·,-0.3%,?,?
CC1O[C@@H](O[C@@H]2C(O)C[C@H](O[C@@H]3C(O)C[C@@H](OC4CC[C@@]5(C)C6CC(O)[C@@]7(C)C(C8=CC(=O)OC8)CC[C@@]7(O)C6CC[C@@H]5C4)OC3C)OC2C)CC(O)[C@H]1O (some centres undefined),-7.3%[56.1 µM],1.84µM*,·,·,3.26µM*,·
Cc1ccc(Nc2nc(CSc3nnc(-c4ccccc4C)n3C)cs2)cc1,-2.7%,?,?,-31.1%,?,0.0%
CC(=O)NCC1CCCN(Cc2cn(-c3ccccc3)nc2-c2ccc3c(c2)OCO3)C1 (centres undefined),-2.6%,?,-2.0,-30.6%,?,21.6%
O=C(N[C@@H]1CC[C@@H](CCNS(=O)(=O)c2ccc(Cl)cc2)O[C@@H]1CO)c1cccnc1,·,-23.8%,3.6,·,-1.3%,·
O=C(/C=C/c1ccccc1)NC(=S)NNC(=O)c1ccco1,9.7%,20.6µM*,63.4,-7.0%,?,-18.7%
